Source: PubChem
Pf growth 96h – P. falciparum growth inhibition at 96 hour, primary screen for plastid delayed-death inhibitors; hit rate 6.9% among 320,000; Potency, µM (top dose mostly 28.7 µM), usual class: inhibitors; AID 504834; P. falciparum luciferase reporter growth, 96 h
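Parasite growth measured via integrated firefly luciferase reporter in P. falciparum. Infected erythrocytes at 2% hematocrit, 0.05% parasitemia final were treated 96 hours at 37 C under 5% CO2, and luminescence was read.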
Sm TGR inh – blocks Schistosoma mansoni thioredoxin glutathione reductase; Potency, µM (top dose mostly 114 µM), usual class: inhibitors; hit rate 3% among 360,000; AID 485364; purified TGR, DTNB reduction, TNB absorbance 405 nm; further: nearly all actives have a fitted effect of over 60% in size
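TGR 20 nM + NADPH 100 uM (dispensed conc.), cpd preinc 15 min RT; start with NADPH (500 uM addition) then DTNB (15 mM addition). Kinetic TNB absorbance, 405 nm filter. Four-parameter Hill fit across titration.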
SARS PLpro yeast – blocks SARS-CoV papain-like protease in a yeast assay. hit rate 0.19% among 330,000. Potency, µM (highest dose often 32.9 µM), actives largely listed as activators. S. cerevisiae expressing SARS-CoV PLpro, growth rescue; calls by dose curve; further: nearly all actives have a fitted effect of over 55% in size
AmpC inh no detg – AmpC beta-lactamase inhibition without detergent | AmpC nitrocefin hydrolysis, absorbance 480 nm, 0.0001% Triton | Potency, µM (highest dose often 57.1 µM), hits mostly inhibitors | hit rate 0.52% among 330,000 | AID 485341; further: nearly all actives have a fitted effect of over 20% in size
Target sequence (P00811 whole entry, looked up): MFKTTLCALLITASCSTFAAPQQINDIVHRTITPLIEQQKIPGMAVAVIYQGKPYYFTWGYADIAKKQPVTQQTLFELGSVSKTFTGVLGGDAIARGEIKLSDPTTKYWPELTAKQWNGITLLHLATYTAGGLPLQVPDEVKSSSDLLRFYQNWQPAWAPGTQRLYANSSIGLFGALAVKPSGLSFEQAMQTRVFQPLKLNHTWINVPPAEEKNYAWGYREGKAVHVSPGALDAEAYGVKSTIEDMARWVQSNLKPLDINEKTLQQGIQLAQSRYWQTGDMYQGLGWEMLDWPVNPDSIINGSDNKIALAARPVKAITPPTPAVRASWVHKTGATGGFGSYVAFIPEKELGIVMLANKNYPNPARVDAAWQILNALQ
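AmpC (5.3 nM in the dispensed reagent) in 20 mM phosphate pH 7.0 with 0.01% (detergent screen) or 0.0001% Triton X-100 was preincubated with compounds for 15 min at room temperature. Nitrocefin was then added from an 800 uM solution, and hydrolysis was followed at 480 nm.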
Pf growth 48h – P. falciparum growth inhibition at 48 hours (one generation) | P. falciparum luciferase growth in erythrocytes, 48 h | Potency, µM (titrated, usually from 28.7 µM), most hits filed as inhibitors | hit rate 5.9% among 310,000
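First compound was added to culture medium, then infected red cells at 0.1% parasitemia and 2% hematocrit (final). After incubation at 37 C under 5% CO2, luciferase detection reagent was dispensed and light output recorded.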
AmpC detergent – AmpC beta-lactamase inhibition with detergent present | AID 485294 | hit rate 0.041% among 370,000 | Potency, µM (highest dose often 114 µM), hits mostly inhibitors | P00811 | AmpC hydrolysis of nitrocefin, absorbance 480 nm, 0.01% Triton; further: nearly all actives have a fitted effect of over 25% in size
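AmpC (5.3 nM in the dispensed reagent) in 20 mM phosphate pH 7.0 with 0.01% (detergent screen) or 0.0001% Triton X-100 was preincubated with compounds for 15 min at room temperature. Nitrocefin was then added from an 800 uM solution, and hydrolysis was followed at 480 nm.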
Numbers stand for hits; [ ] = another dose, or the depositor's remark. In the library only some 12% were active in any assay of this set; here they are far more common. Unless noted, the call rests on the fitted dose curve; in most records, active means well fitted curve in the direction sought with a large enough effect; inconclusive means small, poorly fitted or top-dose-only effect, or another doubt; inactive means no such curve, though single readings can be large; an effect the other way counts as inactive or inconclusive.

For COCCCN1C(=O)c2[nH]nc(-c3ccccc3O)c2C1c1cccc(Cl)c1 (centres undefined) the results were Pf growth 96h 7.38µM, Sm TGR inh inactive, SARS PLpro yeast inactive, AmpC inh no detg inactive, Pf growth 48h 9.28µM and AmpC detergent inactive.
For N#Cc1ccccc1S(=O)(=O)N1CCN(CC(=O)NCC2(N3CCOCC3)CCCCC2)CC1 the results were Pf growth 96h 10.4µM, Sm TGR inh inactive, SARS PLpro yeast inactive, AmpC inh no detg inactive, Pf growth 48h inconclusive and AmpC detergent inactive.
COC(=O)c1ccccc1NC(=O)CCS(=O)(=O)c1ccc(Br)cc1 was read as Pf growth 96h inconclusive, Sm TGR inh 10µM, SARS PLpro yeast inactive, AmpC inh no detg inactive, Pf growth 48h inactive[1.15 µM] and AmpC detergent inactive.
`CCCCCCCNC(=O)C1(CC2CC(c3ccc(Cl)cc3)=NO2)CCN(C(=O)c2cc(OCC)c(OCC)c(OCC)c2)CC1` (centres undefined) gave Pf growth 96h 0.329µM, Sm TGR inh inactive, SARS PLpro yeast inactive, AmpC inh no detg inactive, Pf growth 48h 1.17µM and AmpC detergent inconclusive.
For COc1ccc(CNC(=O)CN2N=C(c3ccccc3)CCC2=O)c(OC)c1 the results were Sm TGR inh inactive and AmpC detergent inactive.
For O=C(CSc1ncc(S(=O)(=O)c2ccc(Cl)cc2)c(=O)[nH]1)Nc1ccc2c(c1)OCCO2 the results were Sm TGR inh inactive and AmpC detergent inactive.
Screening CCC(C)N(C(=O)COC(=O)c1cc([N+](=O)[O-])ccc1N)C1CCS(=O)(=O)C1 (centres undefined) returned Pf growth 96h inconclusive, Sm TGR inh inactive, SARS PLpro yeast inactive, AmpC inh no detg inactive, Pf growth 48h inactive and AmpC detergent inactive.
Screening CCc1nn(C(CC)C(=O)NCCCN2CC(C)CC(C)C2)c(=O)c2cc3oc(C)cc3n12 (centres undefined) returned Pf growth 96h 0.19µM, Sm TGR inh inactive, SARS PLpro yeast inactive, AmpC inh no detg inactive, Pf growth 48h inconclusive and AmpC detergent inactive.
`NC1=NC[C@H](Cc2ccc(O)cc2)N1CCC12CC3CC(CC(C3)C1)C2` gave Pf growth 96h 1.9µM, Sm TGR inh inactive, SARS PLpro yeast inactive, AmpC inh no detg inactive, Pf growth 48h 2.9µM and AmpC detergent inactive.
Screening Cc1cc(C)c(NC(=O)Cn2c(=O)n(Cc3ccco3)c(=O)c3ccccc32)c(C)c1 returned Pf growth 96h inactive, Sm TGR inh inactive, SARS PLpro yeast inactive, AmpC inh no detg inactive, Pf growth 48h 13.1µM and AmpC detergent inactive.
CCCCOc1ccc(C(=O)Nc2cccc(-n3cnnn3)c2)cc1OC was read as Pf growth 96h 9.3µM, Sm TGR inh inactive, SARS PLpro yeast inactive, AmpC inh no detg inactive, Pf growth 48h inconclusive and AmpC detergent inactive.
CC1(C)CC(=O)C(C=Nc2ccc3c(c2)OCO3)=C(O)C1 was read as Sm TGR inh inactive, SARS PLpro yeast inactive, AmpC inh no detg inactive, Pf growth 48h inactive and AmpC detergent inactive.
For O=c1c2ccccc2nc(/C=C/c2ccc(Br)cc2)n1CCCO the results were Pf growth 96h inactive, Sm TGR inh inactive, SARS PLpro yeast inactive, AmpC inh no detg inactive, Pf growth 48h inconclusive and AmpC detergent inactive.
Screening CCc1ccc(NC(=S)N2CCN(S(=O)(=O)c3ccccc3)CC2)cc1 returned Pf growth 96h inactive, Sm TGR inh inactive, SARS PLpro yeast inactive, AmpC inh no detg inactive, Pf growth 48h inactive and AmpC detergent inactive.
Screening COc1ccc(NC(=O)CCCN2C(=O)CCn3nc(-c4cn(C)c5ccccc45)cc32)cc1 returned Sm TGR inh inactive and AmpC detergent inactive.
Screening COc1ccc(-c2ccnc(SCC(=O)c3ccc(OC)c(OC)c3)n2)cc1 returned Pf growth 96h inactive, Sm TGR inh inactive, SARS PLpro yeast inactive, AmpC inh no detg inactive, Pf growth 48h inactive and AmpC detergent inconclusive.
